Source: PubChem BioAssay (NCATS)
Results filed as inconclusive are left out. A call without a number means that no potency is given here. The source made the active and inactive calls. Calls come from the whole dose curve; as a rule, active = well fitted cell-killing curve with a large enough effect; inconclusive = small, poorly fitted or top-dose-only effect, or effect the other way; inactive = no such curve, though single readings can be large or run the other way.

assay: qHTS of pediatric cancer cell lines to identify multiple opportunities for drug repurposing: Confirmatory screen for Saos-2 cells (AID 1347127); settings: Saos-2 osteosarcoma cell viability; series mostly up to 45.9 µM; note: nearly all actives have a fitted effect of over 60% in size
In short: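 Viability after 48 h compound treatment at 37C, 500-1,000 cells/well, read as ATP luminescence with CellTiter-Glo. Primary screens used 11-point (MIPE, 0.78 nM-46 µM) or 8-point (NPC, 0.59 nM-46 µM) final concentrations; follow-up screens used 11-point dilutions.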
Potency is the fitted concentration of half-maximal effect.

**Q.** For `C[C@@]1(C(=O)Nc2ccc(F)nc2)CCCN1c1nc(Nc2cc(C3CC3)[nH]n2)c2cccn2n1`, which Potency is on record?
**A.** 1.85 µM (active)

**Q.** With `CC(C)CN(C[C@@H](O)[C@H](Cc1ccccc1)NC(=O)O[C@H]1CO[C@H]2OCC[C@H]21)S(=O)(=O)c1ccc(N)cc1` as the molecule, how does the Potency read?
**A.** inactive

**Q.** With `COc1cc([C@@H]2c3cc4c(cc3[C@@H](O[C@@H]3O[C@@H]5CO[C@@H](C)O[C@@H]5[C@H](O)[C@@H]3O)[C@H]3COC(=O)[C@H]23)OCO4)cc(OC)c1O` as the molecule, how does the Potency read?
**A.** 5.22 µM (active)

**Q.** Which Potency does the source give for `CC(C)C[C@@H](C(=O)N[C@H](C(=O)OC1CCCC1)c1ccccc1)[C@H](O)C(=O)NO` here?
**A.** 5.85 µM (active)

**Q.** With `O=C1Nc2ccc(I)cc2C1=Cc1cc(Br)c(O)c(Br)c1` as the molecule, how does the Potency read?
**A.** inactive

**Q.** With `CN(C)CC[C@H](CSc1ccccc1)Nc1ccc(S(=O)(=O)NC(=O)c2ccc(N3CCN(Cc4ccccc4-c4ccc(Cl)cc4)CC3)cc2)cc1[N+](=O)[O-]` as the molecule, how does the Potency read?
**A.** 5.85 µM (active)

**Q.** For `C[C@@H]1O[C@@H](O[C@H]2CC[C@@]3(C)[C@H](CC[C@@H]4[C@H]3C[C@@H](O)[C@]3(C)[C@@H](C5=CC(=O)OC5)CC[C@]43O)C2)C[C@H](O)[C@@H]1O[C@H]1C[C@H](O)[C@H](O[C@H]2C[C@H](O)[C@@H](O)[C@@H](C)O2)[C@H](C)O1` (stereo in doubt), which Potency is on record?
**A.** 1.91 µM (active)

**Q.** For `CCC[C@H](Nc1nc(-c2ccc(NC(=O)NCC)c(OC)c2)ncc1C)c1cccnc1`, which Potency is on record?
**A.** 0.208 µM (active)

**Q.** For `Cc1cnc(-c2cc(N3CCN(C(=O)CCS(C)(=O)=O)CC3)ncc2Cl)c(C)c1`, which Potency is on record?
**A.** inactive

**Q.** Which Potency does the source give for `COc1ccc2c(c1)c(C1=C(c3c[nH]c4ccccc34)C(=O)NC1=O)cn2CCCN(C)C` here?
**A.** inactive

**Q.** With `CCC(c1ccc(O)cc1)C(CC)c1ccc(O)cc1` (stereo not given) as the molecule, how does the Potency read?
**A.** inactive

**Q.** For `CCN(CCO)CCCOc1ccc2c(Nc3cc(CC(=O)Nc4cccc(F)c4)[nH]n3)ncnc2c1`, which Potency is on record?
**A.** inactive

**Q.** Which Potency does the source give for `CC1(C)OC2CC3C4CC(F)C5=CC(=O)C=CC5(C)C4C(O)CC3(C)[C@]2(C(=O)CO)O1` (stereo not given in full) here?
**A.** inactive

**Q.** Which Potency does the source give for `CC[C@]1(O)C[C@H]2CN(CCC3=c4ccccc4=N[C]3[C@@](C(=O)OC)(c3cc4c(cc3OC)N(C)[C@H]3[C@@](O)(C(N)=O)[C@H](O)[C@]5(CC)C=CCN6CC[C@]43[C@@H]65)C2)C1` here?
**A.** 0.0465 µM (active)

**Q.** Which Potency does the source give for `CCOC(=O)[C@H](CCc1ccccc1)N[C@@H](C)C(=O)N1CCCC1C(=O)O` (stereo not given in full) here?
**A.** 11.7 µM (active)

**Q.** Which Potency does the source give for `O=c1[nH]nc(OCCCc2ccc(Cl)cc2)c(NCc2cccnc2)c1Br` here?
**A.** inactive

**Q.** Which Potency does the source give for `CO[C@H]1/C=C\O[C@@]2(C)Oc3c(C)c(O)c4c(O)c(c5c(nc6cc(C)ccn65)c4c3C2=O)NC(=O)C(C)=CC=C[C@H](C)[C@H](O)[C@@H](C)[C@@H](O)[C@@H](C)[C@H](OC(C)=O)[C@H]1C` here?
**A.** inactive

**Q.** For `C[C@H](c1ccc(F)cc1CCCC(=O)O)N(c1cc(F)ccc1F)S(=O)(=O)c1ccc(Cl)cc1`, which Potency is on record?
**A.** inactive

**Q.** Which Potency does the source give for `Nc1ncnc2c1ncn2[C@@H]1O[C@H](CO)[C@@H](O)[C@@H]1O` here?
**A.** 9.27 µM (active)

**Q.** For `Cc1cc(CS(=O)(=O)c2ccccc2)cc(OCc2ccc(CN3CCC[C@H]3CO)cc2)c1`, which Potency is on record?
**A.** inactive
